# Measured values taken from the supplement of paper PMC9446081.
# Among all 39,000 compounds or so, about 220 (0.56%) showed activity. This excerpt belongs to a sample that is enriched for actives.
# System: Escherichia coli K-12 BW25113
# Assay: relative growth (OD600 normalised to plate interquartile mean) (fraction); higher = less growth inhibition, active = 0.2 or less
# Conditions: 50 µM; LB; incubation time: overnight (16-24 h)
# 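Note: Wild-type cells incubated without shaking, value is the mean of two biological replicates.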
row,SMILES,relative growth
1,O=C(CN1CCOCC1)NCC[C@H]1CC[C@@H](NC(=O)Nc2ccccc2)[C@@H](CO)O1,1.01 (inactive)
2,CCOC(=O)OC(C)OC(=O)C1N2C(=O)C(NC(=O)C(N)c3ccccc3)C2SC1(C)C.Cl (stereo not drawn),0.0511 (active)
3,Nc1c2c(=O)[nH]c(=O)cc-2[nH]n1-c1ccccc1,0.972 (inactive)
4,O=C(NCc1ccccc1)[C@@H]1c2ccccc2C(=O)N(Cc2ccccc2C(F)(F)F)[C@H]1c1ccc(CO)cc1,1 (inactive)
5,C[C@@H]1CCCCO[C@H](CN(C)C)[C@H](C)CN([C@@H](C)CO)C(=O)c2cc(NS(=O)(=O)c3cn(C)cn3)ccc2O1,0.994 (inactive)
6,Cc1c(N)nc([C@H](CC(N)=O)NC[C@H](N)C(N)=O)nc1C(=O)N[C@H](C(=O)N[C@H](C)[C@@H](O)[C@H](C)C(=O)N[C@H](C(=O)NCCc1nc(-c2nc(C(=O)NCCCNCCCCN)cs2)cs1)[C@@H](C)O)[C@@H](O[C@@H]1O[C@@H](CO)[C@@H](O)[C@H](O)[C@@H]1O[C@@H]1O[C@H](CO)[C@@H](O)[C@H](OC(N)=O)[C@@H]1O)c1c[nH]cn1,0.0715 (active)
7,CCn1cc(C(=O)N2CCN(C)CC2)c(=O)c2cc(S(=O)(=O)N(C)C)ccc21,0.974 (inactive)
8,CO[C@H]1/C=C\O[C@@]2(C)Oc3c(C)c(O)c4c(c3C2=O)[C@]2(C=C(NC(=O)/C(C)=C\C=C/[C@@H](C)[C@@H](O)[C@@H](C)[C@@H](O)[C@@H](C)[C@@H](OC(C)=O)[C@@H]1C)C4=O)OCC(=O)O2,0.905 (inactive)
9,C[C@@H]1CN([C@@H](C)CO)C(=O)Cc2cc(NC(=O)Cn3cnnn3)ccc2O[C@H]1CN(C)C(=O)Nc1ccc(C(F)(F)F)cc1,0.993 (inactive)
10,NCC1OC(OC2C(CO)OC(OC3C(O)C(N)CC(N)C3OC3OC(CO)C(O)C(O)C3N)C2O)C(N)C(O)C1O.O=S(=O)(O)O (stereo not drawn),0.915 (inactive)
11,NCC1OC(OC2C(N)CC(N)C(OC3OC(CO)C(O)C(N)C3O)C2O)C(N)CC1O (stereo not drawn),0.0445 (active)
12,CC1=C(C)C(=O)C(CCCCCCCCCC[P+](c2ccccc2)(c2ccccc2)c2ccccc2)=CC1=O,0.308 (inactive)
13,COC(=O)[C@H](Cc1ccc(N=[N+]=[N-])cc1)N1CC2=C[C@@H](C3CC3)n3c(=O)n(C)c(=O)n3[C@H]2[C@@H]1[C@@H](O)Cc1ccccc1,0.989 (inactive)
14,CO[C@@]1(NC(=O)[C@@H](C(=O)O)c2ccc(O)cc2)C(=O)N2C(C(=O)O)=C(CSc3nnnn3C)CO[C@@H]21,0.983 (inactive)
15,Cc1noc(C)c1S(=O)(=O)Nc1ccc2c(c1)C(=O)N([C@@H](C)CO)C[C@@H](C)[C@@H](CN(C)S(=O)(=O)c1cccs1)O2,1.01 (inactive)
16,CCn1cc(C(=O)O)c(=O)c2cc(F)c(N3CCNC(C)C3)c(F)c21.Cl (stereo not drawn),0.0478 (active)
17,Cc1noc(C)c1S(=O)(=O)Nc1cccc2c1O[C@@H](CN(C)Cc1ccccc1)[C@@H](C)CN([C@@H](C)CO)C2=O,1.01 (inactive)
18,COC1=C(N)C(=O)c2nc(-c3nc(C(=O)O)c(C)c(-c4ccc(OC)c(OC)c4O)c3N)ccc2C1=O,0.038 (active)
19,CCc1c(C)[nH]c(=S)c(C#N)c1C,1.01 (inactive)
20,CNC1CCC(c2ccc(Cl)c(Cl)c2)c2ccccc21.Cl (stereo not drawn),0.261 (inactive)
21,COc1ccc(S(=O)(=O)N(C)C[C@H]2Oc3c(NS(=O)(=O)c4c(C)noc4C)cccc3C(=O)N([C@H](C)CO)C[C@H]2C)cc1,0.997 (inactive)
22,Nc1nnc(-c2ccc([N+](=O)[O-])o2)o1,0.258 (inactive)
23,CCC1OC(=O)C(C)C(OC2CC(C)(OC)C(O)C(C)O2)C(C)C(OC2OC(C)CC(N(C)C)C2O)C(C)(OC)CC(C)C(=O)C(C)C(O)C1(C)O (stereo not drawn),0.536 (inactive)
24,C[C@H](CO)N1C[C@H](C)[C@@H](CN(C)CC2CCCCC2)Oc2ccc(NC(=O)CCN3CCOCC3)cc2C1=O,0.981 (inactive)
25,CCC(=O)Nc1ccc2c(c1)C(=O)N(C)C[C@H](OC)[C@H](C)CN(C(=O)CN1CCOCC1)[C@H](C)CO2,0.974 (inactive)
26,C[C@H]1CCCCO[C@H](CN(C)C(=O)Nc2ccccc2)[C@@H](C)CN([C@@H](C)CO)C(=O)c2cc(NS(=O)(=O)c3cccs3)ccc2O1,1.02 (inactive)

row,SMILES,relative growth
1,COc1ccc2c3c([nH]c2c1)[C@H](CO)N(C[C@]13CN(C1)C(=O)Cc1cccnc1)S(=O)(=O)c1ccc(cc1)C,0.987 (inactive)
2,CCCCCCCCCCCCC[N+](C)(C)Cc1ccccc1.O.[Cl-],0.0544 (active)
3,COc1ccc([Si](C)(C)[C@H]2[C@H](CCOC(=O)NCCCCCC(=O)NO)O[C@]3(C(=O)N(Cc4cccc(N5CCCCC5=O)c4)c4ccccc43)[C@@H]2C)cc1,1.02 (inactive)
4,Cc1noc(C)c1NC(=O)N(C)C[C@@H]1Oc2ncc(C#CCN(C)C)cc2C(=O)N([C@H](C)CO)C[C@@H]1C,0.979 (inactive)
5,OC[C@@H](O)[C@@H](O)[C@@H](O)[C@@H](O)[C@@H](O)CO,1 (inactive)
6,C[C@H](O)CC1=C[C@H](O)[C@@H](C)OC1=O,1.01 (inactive)
7,C[C@H](CO)N1C[C@H](C)[C@H](CN(C)Cc2ccc(C(=O)O)cc2)Oc2ccc(NC(=O)CCCN(C)C)cc2C1=O,1.01 (inactive)
8,NC(=O)c1cc(S(N)(=O)=O)ccc1Cl,0.993 (inactive)
9,Cl.Cl.N=C(NCCCCCCNC(=N)NC(=N)Nc1ccc(Cl)cc1)NC(=N)Nc1ccc(Cl)cc1,0.0423 (active)
10,CO/N=C(\C(=O)N[C@@H]1C(=O)N2C(C(=O)O)=C(C)CS[C@H]12)c1csc(N)n1,0.0368 (active)
11,Cc1noc(C)c1NC(=O)Nc1ccc2c(c1)C(=O)N([C@H](C)CO)C[C@@H](C)[C@@H](CN(C)C(=O)NC1CCCCC1)OCCCC[C@H](C)O2,1.02 (inactive)
12,O=C(C[C@@H]1CC[C@@H]2[C@H](COC[C@H](O)CN2S(=O)(=O)c2ccccc2)O1)NCc1ccc2c(c1)OCO2,0.99 (inactive)
13,O=C(Oc1ccc(Cl)cc1)c1sc2ccccc2c1Cl,1.05 (inactive)
14,C[C@@H]1CCCCO[C@@H](CN(C)S(C)(=O)=O)[C@H](C)CN([C@H](C)CO)C(=O)c2cc(NS(=O)(=O)c3ccccc3)ccc2O1,0.997 (inactive)
15,Cc1n[nH]c(=S)n1N,0.968 (inactive)
16,NC[C@H]1O[C@H](O[C@@H]2[C@H](O)[C@@H](O[C@H]3O[C@H](CO)[C@@H](O)[C@H](N)[C@H]3O)[C@H](N)C[C@@H]2N)[C@H](O)[C@@H](O)[C@@H]1O,0.983 (inactive)
17,O=C(O)c1ccc2c(c1)OCO2,0.853 (inactive)
18,C[C@@H]1CN([C@H](C)CO)C(=O)c2cc(NC(=O)Nc3ccc(F)cc3)ccc2O[C@@H](C)CCCCO[C@H]1CN(C)C(=O)C1CCCCC1,1.01 (inactive)
19,NCC[C@H](O)C(=O)N[C@@H]1C[C@H](N)[C@@H](O[C@H]2O[C@H](CN)[C@@H](O)[C@H](O)[C@H]2O)[C@H](O)[C@H]1O[C@H]1O[C@H](CO)[C@@H](O)[C@H](N)[C@H]1O,0.0379 (active)
20,CCC1OC(=O)C(C)C(OC2CC(C)(OC)C(O)C(C)O2)C(C)C(OC2OC(C)CC(N(C)C)C2O)C(C)(O)CC(C)C(=NOCOCCOC)C(C)C(O)C1(C)O (stereo not drawn),0.613 (inactive)
21,Oc1c(Cl)cc(Cl)c(Cl)c1Cc1c(O)c(Cl)cc(Cl)c1Cl,0.0546 (active)
22,O=C(C[C@H]1C=C[C@H](NS(=O)(=O)c2ccccc2F)[C@@H](CO)O1)NCCCN1CCOCC1,0.993 (inactive)
23,C[C@H]1CCCCO[C@@H](CN(C)Cc2ccc(C(=O)Nc3ccccc3N)cc2)[C@@H](C)CN([C@@H](C)CO)C(=O)c2cc(N(C)C)ccc2O1,0.998 (inactive)
24,COc1ccc(-c2cnc3c(c2)C(=O)N([C@H](C)CO)C[C@H](C)[C@@H](CN(C)S(=O)(=O)c2ccc(OC)cc2)O3)cc1,1 (inactive)
25,CN(C)CCOC(c1ccccc1)c1ccccc1.Cn1c(=O)c2[nH]c(Cl)nc2n(C)c1=O,0.0491 (active)
26,COc1cc2c(cc1OC)CN(CCc1ccc(NC(=O)c3cc(OC)c(OC)cc3NC(=O)c3cnc4ccccc4c3)cc1)CC2,0.965 (inactive)

row,SMILES,relative growth
1,CC[C@H]1OC(=O)[C@H](C)[C@@H](O[C@H]2C[C@@](C)(OC)[C@@H](O)[C@H](C)O2)[C@H](C)[C@@H](O[C@@H]2O[C@H](C)C[C@H](N(C)C)[C@H]2O)[C@](C)(O)C[C@@H](C)CN(C)[C@H](C)[C@@H](O)[C@]1(C)O,0.0562 (active)
2,COC(=O)c1c(C)cc(OC(=O)c2c(C)cc(O)c(C=O)c2O)c(C)c1O,0.867 (inactive)
3,C[C@H]1CN([C@@H](C)CO)C(=O)Cc2cc(NC(=O)NC3CCCCC3)ccc2O[C@H]1CN(C)Cc1ccc(Oc2ccccc2)cc1,1.03 (inactive)
4,COc1ccc(NC(=O)N(C)C[C@H]2OCCCC[C@@H](C)Oc3ccc(NC(=O)c4ccccc4)cc3C(=O)N([C@@H](C)CO)C[C@H]2C)cc1,0.994 (inactive)
5,Cl.O=C(O)c1cn(-c2ccc(F)cc2)c2cc(N3CCNCC3)c(F)cc2c1=O,0.0456 (active)
6,CC1=C(C(=O)NCCCN2CCN(c3ccc(F)cc3)CC2)C2(CCN(Cc3ccccc3)CC2)OC1=O,0.567 (inactive)
7,CCC1OC(=O)C(C)C(=O)C(C)C(OC2OC(C)CC(N(C)C)C2O)C(C)(OC)CC(C)C(=O)C(C)C2N(CCCCn3cnc(-c4cccnc4)c3)C(=O)OC12C (stereo not drawn),0.0499 (active)
8,COc1ccc(S(=O)(=O)N(C)C[C@H]2Oc3c(NC(=O)C4CC4)cccc3C(=O)N([C@H](C)CO)C[C@@H]2C)cc1,0.992 (inactive)
9,O=C(C[C@@H]1CC[C@@H](NS(=O)(=O)c2ccc(F)cc2)[C@@H](CO)O1)N1CCC(Cc2ccccc2)CC1,0.987 (inactive)
10,COc1ccc(CN(C)C[C@H]2OCCCC[C@H](C)Oc3ccc(NS(=O)(=O)c4ccc(C)cc4)cc3C(=O)N([C@@H](C)CO)C[C@@H]2C)cc1,0.982 (inactive)
11,Cc1noc(C)c1S(=O)(=O)Nc1ccc2c(c1)CC(=O)N([C@H](C)CO)C[C@@H](C)[C@H](CN(C)C(=O)NC(C)C)O2,1.03 (inactive)
12,Cc1noc(C)c1NC(=O)N(C)C[C@H]1OCCCC[C@H](C)Oc2ccc(NC(=O)c3ccccc3)cc2C(=O)N([C@@H](C)CO)C[C@H]1C,0.98 (inactive)
13,C=CCC[C@@H](Cc1ccc(F)cc1)C(=O)OC[C@@H](Cc1c[nH]c2ccccc12)NC(=O)[C@@H](CC=C)CC(=O)N(CCO)Cc1ccccc1,1.1 (inactive)
14,Nc1ccccc1C(=O)NCCN1CCNC1=O,1.01 (inactive)
15,CCCCCCO[C@@H](C)c1cccc(-c2csc(NC(=O)c3cc(Cl)c(/C=C(\C)C(=O)O)c(Cl)c3)n2)c1OC,0.777 (inactive)
16,O=C([O-])C1=C(CSc2nnnn2CS(=O)(=O)[O-])CSC2C(NC(=O)C(O)c3ccccc3)C(=O)N12.[Na+].[Na+] (stereo not drawn),0.044 (active)
17,O=C(C[C@@H]1CC[C@H]2[C@@H](COC[C@H](O)CN2C(=O)c2ccccc2F)O1)N1CCN(c2ccccc2)CC1,0.976 (inactive)
18,C/C=C/c1ccc2c(c1)O[C@@H](CN(C)C(=O)c1ccc3c(c1)OCO3)[C@@H](C)CN([C@H](C)CO)S2(=O)=O,1.01 (inactive)
19,C[C@@H]1CN([C@@H](C)CO)C(=O)c2cc(NC(=O)Nc3ccc(C(F)(F)F)cc3)ccc2O[C@H]1CN(C)C(=O)Nc1cccc2ccccc12,1.01 (inactive)
20,CC(NCCCc1cccc(C(F)(F)F)c1)c1cccc2ccccc12.Cl (stereo not drawn),0.0467 (active)
21,CCCCCCCCCC(=O)N[C@@H](Cc1c[nH]c2ccccc12)C(=O)N[C@H](CC(N)=O)C(=O)N[C@@H](CC(=O)O)C(=O)N[C@@H]1C(=O)NCC(=O)N[C@@H](CCCN)C(=O)N[C@@H](CC(=O)O)C(=O)N[C@H](C)C(=O)N[C@@H](CC(=O)O)C(=O)NCC(=O)N[C@H](CO)C(=O)N[C@@H]([C@H](C)CC(=O)O)C(=O)N[C@@H](CC(=O)c2ccccc2N)C(=O)O[C@@H]1C,0.952 (inactive)
22,C[C@H](NC(=O)C[C@@H]1C=C[C@H](NC(=O)CN2CCOCC2)[C@H](CO)O1)c1ccccc1,1.02 (inactive)
23,CCOC(=O)/C(=N/O)c1csc(N)n1,0.997 (inactive)
24,CCc1nc2c(OCC(=O)c3ccc(Cl)cc3Cl)cccn2c1N(C)C(=O)COc1ccccc1,1.02 (inactive)
25,C[C@H](NC(=O)[C@@H](Cc1ccc2ccccc2c1)NC(=O)[C@@H](C)N)C(=O)N[C@@H](Cc1c[nH]c2ccccc12)C(=O)N[C@H](Cc1ccccc1)C(=O)N[C@@H](CCCCN)C(N)=O,0.98 (inactive)
26,N[C@H]1CCN(c2nc3c(cc2F)c(=O)c(C(=O)O)cn3-c2ccc(F)cc2F)C1,0.17 (active)
